# Source: PubChem (National Center for Advancing Translational Sciences (NCATS))
# The list is not random: actives were taken first. Their share in the collection is about 8.8%.
# HTT cytoprotect = protects HTT-Q103 PC12 cells, measured by ATP; PC12 HTT-Q103 induced, cytoprotection, ATP luminescence, 40 h; Potency, µM (doses to about 56.4 µM), for the others: cytoprotection (ATP increase), hits mostly activators; actives 0.14% (n = 230,000); AID 1471; active = well fitted curve in the direction sought with a large enough effect; inconclusive = small, poorly fitted or top-dose-only effect, or another doubt; inactive = no such curve, though single readings can be large; an effect the other way counts as inactive or inconclusive; also: % of control where 0% means no effect; nearly all actives have a fitted effect of over 45% in size
#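 Rat PC12, Q103 Htt exon1-GFP fusion, ecdysone promoter; tebufenozide inducer 100 nM final; compound titration; qHTS, 1500 cells/well; ATPlite luminescent read.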
# Lamin A splicing = LMNA splicing modulation; HeLa LMNA splicing GFP/RFP minigene ratio, 48 h; Potency, µM (doses to about 46.1 µM), without a hit: top-dose ratio change, negative = inhibition, hits mostly inhibitors; actives 0.01% (n = 200,000); AID 1487; active = well fitted inhibition curve with a large enough effect in the signal ratio, with a control signal flat, not every such curve was filed as active; inconclusive = small, poorly fitted or top-dose-only effect, or effect the other way, or a change in a side signal; the % refers to the signal ratio; also: % is scaled to controls: 0 for no effect and ±100 for the full control effect
#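 S3 HeLa cells stably expressing lamin A-EGFP splicing minigene plus DsRed2, 600 cells/well, 48 h compound exposure at 37C. Laser-scanning cytometry; analysed as GFP (500-530 nm)/RFP (575-640 nm) total intensity ratio; 0.5% DMSO vehicle.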
# ALDH1A1 inh = inhibitors of human aldehyde dehydrogenase 1A1 | P00352 | Purified ALDH1A1, NADH fluorescence, propionaldehyde substrate | Potency, µM (top dose mostly 75.3 µM), without a hit: top-dose activity, negative = inhibition, most hits filed as inhibitors | AID 1030 | actives 7.3% (n = 220,000);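 also: plate controls were no enzyme wells and a reference inhibitor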
# Target sequence (P00352 whole entry, looked up): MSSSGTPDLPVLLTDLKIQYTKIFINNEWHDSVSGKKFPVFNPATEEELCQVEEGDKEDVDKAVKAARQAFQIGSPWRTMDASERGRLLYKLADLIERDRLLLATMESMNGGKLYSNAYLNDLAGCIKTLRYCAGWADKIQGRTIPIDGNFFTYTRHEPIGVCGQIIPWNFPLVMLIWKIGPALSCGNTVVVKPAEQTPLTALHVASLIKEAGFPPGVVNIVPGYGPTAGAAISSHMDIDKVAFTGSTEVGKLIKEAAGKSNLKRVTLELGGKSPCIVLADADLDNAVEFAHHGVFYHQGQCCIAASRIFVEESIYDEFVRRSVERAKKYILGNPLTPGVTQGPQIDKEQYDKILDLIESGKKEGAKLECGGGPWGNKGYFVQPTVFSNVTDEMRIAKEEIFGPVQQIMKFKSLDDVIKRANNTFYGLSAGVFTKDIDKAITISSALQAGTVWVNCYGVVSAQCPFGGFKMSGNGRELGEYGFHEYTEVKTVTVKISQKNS
# HTT aggregate = reduces HttQ103-GFP aggregates in PC12 cells; actives 1.1% (n = 220,000); AID 1688; Potency, µM (titrated, usually from 46.1 µM), for the others: at the highest dose activity change, negative = inhibition, most hits filed as inhibitors; PC12 HttQ103-GFP aggregates, Acumen cytometry, 40 h; active = well fitted curve in the direction sought with a large enough effect; inconclusive = small, poorly fitted or top-dose-only effect, or another doubt; inactive = no such curve, though single readings can be large; an effect the other way counts as inactive or inconclusive; also: % is scaled to controls: 0 for no effect and ±100 for the full control effect; nearly all actives have a fitted effect of over 60% in size
#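 Aggregates are detected as GFP objects 1–25 µm with signal 6 STDEV over background in lysates of induced PC12 cells. These carry Huntingtin exon 1 with 103 glutamines fused to GFP under an ecdysone promoter; compounds titrated.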
# HPGD inh = blocks human HPGD enzyme activity. purified HPGD, NADH fluorescence kinetic, PGE2 substrate. Potency, µM, without a hit: top-dose activity change, negative = inhibition, usual class: inhibitors. actives 4.3% (n = 150,000). AID 894; also: % is scaled to controls: 0 for no effect and ±100 for the full control effect
# Target sequence (P15428 whole entry, looked up): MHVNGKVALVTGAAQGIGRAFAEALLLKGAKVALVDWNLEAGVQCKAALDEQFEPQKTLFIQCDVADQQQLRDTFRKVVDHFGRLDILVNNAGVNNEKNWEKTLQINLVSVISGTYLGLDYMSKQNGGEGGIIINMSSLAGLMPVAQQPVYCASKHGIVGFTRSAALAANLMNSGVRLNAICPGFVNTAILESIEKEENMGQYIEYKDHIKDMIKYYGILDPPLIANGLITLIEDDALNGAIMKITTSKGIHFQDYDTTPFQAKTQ
#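 20 nM HPGD preincubated 15 min at room temperature with compound in 50 mM Tris-HCl pH 8, 0.01% Tween 20. Started with 1 mM NAD+ and 30 uM prostaglandin E2; NADH fluorescence (360/450 nm) read 5 times over 30-s intervals, last minus first.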
# Starred values were filed as active, the others as inactive; ? = inconclusive; / = no result shown; ! = not active in a repeat; [ ] = remark or other dose. Unless noted, calls follow the shape of the dose curve; as a rule, active = well fitted inhibition curve with a large enough effect (not every such curve was filed as active); inconclusive = small, poorly fitted or top-dose-only effect, or another doubt; inactive = no such curve, though single readings can be large or run the other way. Potency is read from the fitted curve at half-maximal effect.
SMILES,HTT cytoprotect,Lamin A splicing,ALDH1A1 inh,HTT aggregate,HPGD inh
CCn1c(=O)cc(OCC(=O)NCc2ccco2)c2ccccc21,5.3%,-5.6%,?,29.0%,-25.0%
COc1cc(SC)ccc1C(=O)NCc1ccc(C)cc1,-17.7%,-0.5%,?,0.2%,20µM*
Cc1ccc(/C=C/C(=O)N2CCN(c3ccc(F)cc3)CC2)o1,21.9%[10 µM],?,?,16.0%,-18.2%
Oc1cccc(C(Nc2nccs2)c2ccc3cccnc3c2O)c1 (stereo not given),-106.5%,?,9.6%,?,/
O=C(O)/C=C/C(=O)Nc1ccc2c(c1)NC(=O)CO2,-15.8%,/,22.4µM*,11.8%,/
CCc1n[nH]c2c1/C(=N\O)CC(c1ccccc1)C2 (stereo not given),-27.3%,?,-8.0%,-11.4%[9.22 µM],3.98µM*
Cc1ccc([N+](=O)[O-])c(N)c1,-5.6%,/,-6.2%,/,-4.5%
Cc1noc(C)c1C(=O)NNc1ccc(C(C)C)cc1,-6.6%[10 µM],/,11.2µM*,6.3%[9.22 µM],/
O=C(CCc1ccc(O)cc1)N/N=C/c1coc2ccccc2c1=O,4.8%[10 µM],/,/,6.4%[9.22 µM],/
Cc1ccc(NC(=S)Nc2ccc(C(C)C)cc2)cc1S(=O)(=O)N1CCCCCC1,-33.3%[10 µM],?,17.8µM*,-5.9%,?
COCCN(C(=O)Cc1cccs1)C(C(=O)NCc1ccc(OC)cc1)c1ccccc1 (stereo not given),-11.9%[10 µM],-9.6%,25.1µM*,-4.1%,-6.2%
O=C(O)CC/C(=C\c1ccc(N2CCOCC2)c([N+](=O)[O-])c1)c1nc2ccccc2s1,-7.7%,-29.7%[46 µM],6.31µM*,2.6%,/
CCOC(=O)N1CCN(Cc2nc3c(c(=O)n(C)c(=O)n3C)n2Cc2ccc(F)cc2)CC1,-4.9%,-11.1%,-5.1%,17.7%,-14.7%
CCN(CC)c1ccc(C=Nc2ccccc2)c(O)c1,-4.2%[10 µM],-8.8%,3.55µM*,-13.9%,-28.1%
CCCC(=O)N1CCCC(c2nc(-c3cccc(OC)c3)no2)C1 (stereo not given),-9.0%[10 µM],?,5.7%,17.2%[9.22 µM],/
COc1cccc(OC)c1C(=O)Nc1cc(Cl)ccc1N1CCOCC1,-2.0%[10 µM],-5.3%,-4.2%,14.3%,-2.5%
Cc1ccsc1C1C(C#N)=C(N)N(N(C)C)C2=C1C(=O)CC(C)(C)C2 (stereo not given),2.9%[10 µM],-3.4%[46 µM],-10.4%,0.2%,/
Cc1ccc(N2CSC3=C(C#N)C(c4cccs4)CC(=O)N3C2)cc1 (stereo not given),-37.5%,-0.8%,8.91µM*,-7.5%,7.94µM*
CCOC(=O)c1c(C)c(C(=O)NCc2ccc(OC)cc2)c(C)n1C,/,/,7.94µM*,-12.1%,/
COc1ccc(CC(=O)NC2CC(=O)N(c3cccc(F)c3)C2)cc1 (stereo not given),/,10.6%[46 µM],/,/,/
CCOC(=O)Cc1csc(SCC(=O)Nc2cc(Cl)ccc2Oc2ccccc2)n1,-18.7%,4.6%,-4.0%,-2.5%,-11.0%
CCN(CC)S(=O)(=O)c1cccc(C(=O)N/N=C(\C)c2ccc(O)cc2O)c1,-105.1%,?,?,3.98µM*,/
CCCc1cc(=O)[nH]c(SCc2ccc(Cl)cc2)n1,16.5%,20.6%,0.8%,-14.0%,15.8µM*
CSc1cccc(NC(=O)c2nnn(Cc3ccccc3)c2N)c1,-25.3%,-0.5%,-8.6%,16.1%,-9.1%
Cc1cn([C@H]2C[C@@H](N=[N+]=[N-])[C@@H](CO)O2)c(=O)[nH]c1=O,/,?,-5.6%,/,-9.4%
SMILES,HTT cytoprotect,Lamin A splicing,ALDH1A1 inh,HTT aggregate,HPGD inh
CO[C@@H]1COC(=O)[C@H]2CCCN2C(=O)C/C=C\[C@@H](C)[C@H](OC)COC(=O)[C@H]2CCCN2C(=O)C/C=C\[C@H]1C,-10.3%[10 µM],/,-1.9%[13.5 µM],/,/
COC(=O)c1cccc(NC(=O)CCc2ccccc2)c1,6.9%[10 µM],6.7%,25.1µM*,-1.8%,25.1µM*
O=c1[nH]c(S)nc2sc3c(c12)CCCC3,3.9%,/,4.47µM*,?,/
N/C(Cc1cccc2ccccc12)=N\OC(=O)c1ccc(Br)o1,-30.5%,/,10µM*,16.6%,/
CCOCC(=O)N1CCc2ccccc21,-1.6%[0.074 µM],-5.6%,3.55µM*,-7.6%,-1.4%
CCCCc1n[nH]c2c1/C(=N/O)CC(c1ccccc1)C2 (stereo not given),-29.5%[10 µM],?,-2.2%,?,2.51µM*
COc1ccc(CCN2C(=O)CC(N3CCN(c4ccccn4)CC3)C2=O)cc1OC (stereo not given),6.1%,2.0%,25.1µM*,9.0%,-11.7%
CS(=O)(=O)c1ccc(S(=O)CC(=O)Oc2ccc(Cl)cc2)c([N+](=O)[O-])c1 (stereo not given),?,/,?,-1.8%,/
COCc1nnc(NC(=O)CSc2ccc(C)cc2)s1,-2.4%,-11.1%,20µM*,17.0%,28.2µM*
COc1ccccc1CCn1c(=O)cnc2cncnc21,-79.2%,?,1.41µM*,/,/
CC(=O)SC(C)CC(=O)Nc1ccccc1 (stereo not given),5.5%,9.5%,6.2%,0.9%,-28.6%
O=C(c1nc2ccccc2s1)N1CCSCC1,-27.6%[0.074 µM],-1.4%,-0.6%,-24.3%,8.91µM*
O=C(Nc1cccc(F)c1)N1CCCC2(CCN(S(=O)(=O)c3ccccc3)CC2)C1,-23.6%,/,-12.8%,/,-4.2%
Cc1sc(NC(=O)c2cc(-c3ccc(Cl)cc3)nc3ccccc23)c(C(N)=O)c1C,-54.2%,?,25.1µM*,24.7%,12.6µM*
O=C(CN1CCN(c2ccccc2F)CC1)Nc1ccccc1F,-10.5%,?,20µM*,0.6%,2.9%
COc1ccc(N(C(=O)CCl)C(C(=O)NCCc2ccccc2)c2cccs2)cc1 (stereo not given),-84.1%[10 µM],?,1.4%,2.24µM*,-15.3%
CCCCCC(=O)N(O)C1CC(=O)N(c2ccccc2)C1=O (stereo not given),-40.4%,?,0.794µM*,?,15.8µM*
COc1cc(N=Nc2c(O)c3ccccc3[nH]c2=O)c(OC)cc1N=Nc1ccccc1,-5.6%[10 µM],-4.5%[46 µM],15.8µM*,3.3%[9.22 µM],/
CC1CCCN(C(=O)C2CCN(S(=O)(=O)c3cccc4cccnc34)CC2)C1 (stereo not given),-15.9%,1.8%,?,?,14.1µM*
Cc1ccc(C)c(N2CCN(C(=O)c3ccccc3Br)CC2)c1,0.4%[10 µM],-2.8%,2.7%,-2.0%,-5.2%
CCOC(=O)c1c(NC(=O)CSc2nnnn2-c2ccc(OC)cc2)sc(C)c1C,-2.4%,4.5%,1µM*,9.1%,2.82µM*
COCCn1nnnc1SCC(=O)NCc1ccc2c(c1)OCO2,4.2%[10 µM],6.6%[46 µM],3.7%,-4.2%[9.22 µM],/
O=C(O)CC12CC3CC(C1)CC(n1ncc(NCc4ccccc4)c(Cl)c1=O)(C3)C2,26.3%[10 µM],/,/,8.4%[9.22 µM],/
CC(=O)N(Cc1cc(=O)[nH]c2ccccc12)c1ccccc1,10.7%,2.3%,6.5%,-8.5%,-6.9%
CC1(OC(=O)c2cnc3ccccc3n2)C(=O)C=C2C=C(c3ccsc3)OC=C2C1=O (stereo not given),19.9%,/,-1.2%,/,-4.4%
Cc1ccc(/C=N/NC(=O)CCn2nc(C)cc2C)c(C)c1,-15.5%[10 µM],-23.4%[46 µM],2.5%,-3.1%,/
CCOC(=O)C1CCN(c2c(NCCCN3CCCCC3)c(=O)c2=O)CC1,4.1%[10 µM],/,/,-26.7%[9.22 µM],/
CCOc1ccc(NC(=O)C2CCN(S(=O)(=O)c3c(C)noc3/C=C/c3c(C)cc(C)cc3C)CC2)cc1,/,7.8%[46 µM],/,/,/
Cc1nnc(S(=O)(=O)c2ccc(N=Nc3c(N)nc(N)nc3N)cc2)s1,-15.1%[10 µM],/,-1.2%[13.5 µM],/,-2.4%
